# Columns and labels:
# Assay in all cases: DAPPL (digital affinity profiling via proximity ligation, sequencing); 10 mM Tris-HCl pH 7.5, 50 mM NaCl, 1 mM DTT, 4% glycerol, room temperature, 30 min; GST-TFs on glutathione beads, 16-mer random dsDNA library, 0.1% formaldehyde crosslink after washing; high values mean tight binding
# FLI1 = biological target: T1, FLI1 (Homo sapiens, UniProt Q01543 1-452); conditions: protein: recombinant; tags: N-terminal GST; dsDNA, one strand shown
# T1 sequence: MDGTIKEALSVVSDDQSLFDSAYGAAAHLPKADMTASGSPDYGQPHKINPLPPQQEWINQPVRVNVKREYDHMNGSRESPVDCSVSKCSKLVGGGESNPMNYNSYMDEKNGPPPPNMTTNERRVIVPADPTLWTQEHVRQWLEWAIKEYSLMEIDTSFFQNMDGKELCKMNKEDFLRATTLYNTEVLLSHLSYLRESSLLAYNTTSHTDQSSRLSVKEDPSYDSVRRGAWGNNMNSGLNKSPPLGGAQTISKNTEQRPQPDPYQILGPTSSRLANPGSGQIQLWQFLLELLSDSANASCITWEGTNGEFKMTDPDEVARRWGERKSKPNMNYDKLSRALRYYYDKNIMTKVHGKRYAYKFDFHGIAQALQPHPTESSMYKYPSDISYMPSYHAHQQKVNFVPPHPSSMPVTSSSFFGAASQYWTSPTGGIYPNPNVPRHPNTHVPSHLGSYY
# Procedure, shortened: (§1)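 Yeast served to express human transcription factors as GST fusions, which were then captured on glutathione beads and labelled with DNA barcodes. Pooled with a tag-only sample, they were incubated with 200 nmole of a 16-mer random double-stranded DNA library for 30 min at room temperature in Tris/NaCl/DTT/glycerol buffer, washed, crosslinked with 0.1% formaldehyde, ligated by proximity, amplified by PCR and sequenced. Dividing each hexamer's read frequency for a factor by its frequency for the tag-only sample gives the binding signal.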
# ELK1 = biological target: T2, ELK1 (Homo sapiens, UniProt P19419 1-428); conditions: protein: recombinant; tags: N-terminal GST; dsDNA, one strand shown
# T2 sequence: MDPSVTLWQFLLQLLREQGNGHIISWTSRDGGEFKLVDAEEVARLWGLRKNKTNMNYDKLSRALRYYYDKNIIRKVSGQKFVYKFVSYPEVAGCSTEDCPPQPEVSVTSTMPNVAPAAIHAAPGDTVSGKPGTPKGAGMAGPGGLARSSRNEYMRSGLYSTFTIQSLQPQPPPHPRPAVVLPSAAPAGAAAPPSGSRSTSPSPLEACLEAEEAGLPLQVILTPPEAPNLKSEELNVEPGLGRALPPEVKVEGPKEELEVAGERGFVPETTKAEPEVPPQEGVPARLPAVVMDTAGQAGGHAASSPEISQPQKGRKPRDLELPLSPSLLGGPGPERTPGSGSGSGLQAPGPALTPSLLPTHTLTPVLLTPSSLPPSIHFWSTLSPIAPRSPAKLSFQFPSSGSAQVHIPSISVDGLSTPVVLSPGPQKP
# Procedure, shortened: as §1
# GABPA = biological target: T3, GABPA (Homo sapiens, UniProt Q06546 1-454); conditions: protein: recombinant; tags: N-terminal GST; dsDNA, one strand shown
# T3 sequence: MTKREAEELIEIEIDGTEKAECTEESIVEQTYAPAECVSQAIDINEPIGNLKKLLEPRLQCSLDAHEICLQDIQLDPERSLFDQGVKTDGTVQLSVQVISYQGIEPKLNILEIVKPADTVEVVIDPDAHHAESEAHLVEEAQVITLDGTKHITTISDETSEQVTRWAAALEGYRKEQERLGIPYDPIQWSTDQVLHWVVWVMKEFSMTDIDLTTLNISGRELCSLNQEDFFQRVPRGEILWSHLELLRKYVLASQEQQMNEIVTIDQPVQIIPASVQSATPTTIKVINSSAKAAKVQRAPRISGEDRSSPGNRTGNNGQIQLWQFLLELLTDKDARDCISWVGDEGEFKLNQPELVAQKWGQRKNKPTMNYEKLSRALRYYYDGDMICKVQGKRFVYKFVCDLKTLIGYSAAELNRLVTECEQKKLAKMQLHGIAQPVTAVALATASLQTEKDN
# Procedure, shortened: as §1
# ERG = biological target: T4, ERG (Homo sapiens, UniProt P11308 1-479); conditions: protein: recombinant; tags: N-terminal GST; dsDNA, one strand shown
# T4 sequence: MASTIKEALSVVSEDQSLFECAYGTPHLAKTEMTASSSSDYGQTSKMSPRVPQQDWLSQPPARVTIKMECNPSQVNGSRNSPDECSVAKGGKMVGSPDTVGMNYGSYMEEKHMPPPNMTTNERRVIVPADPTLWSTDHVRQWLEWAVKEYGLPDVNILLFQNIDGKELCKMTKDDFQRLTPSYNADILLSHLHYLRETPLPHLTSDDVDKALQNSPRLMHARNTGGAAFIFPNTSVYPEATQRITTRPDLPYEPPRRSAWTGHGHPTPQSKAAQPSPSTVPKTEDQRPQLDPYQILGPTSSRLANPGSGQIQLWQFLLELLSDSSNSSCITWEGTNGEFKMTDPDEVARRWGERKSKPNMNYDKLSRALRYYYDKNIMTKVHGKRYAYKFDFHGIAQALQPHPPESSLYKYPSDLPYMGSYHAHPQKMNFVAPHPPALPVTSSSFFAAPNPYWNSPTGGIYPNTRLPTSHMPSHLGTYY
# Procedure, shortened: as §1
# ELF1 = ELF1 (Homo sapiens, UniProt P32519 1-619); conditions: protein: recombinant; tags: N-terminal GST; dsDNA, one strand shown
# Procedure, shortened: as §1
# EHF = biological target: T5, EHF (Homo sapiens, UniProt Q9NZC4 1-300); conditions: protein: recombinant; tags: N-terminal GST; dsDNA, one strand shown
# T5 sequence: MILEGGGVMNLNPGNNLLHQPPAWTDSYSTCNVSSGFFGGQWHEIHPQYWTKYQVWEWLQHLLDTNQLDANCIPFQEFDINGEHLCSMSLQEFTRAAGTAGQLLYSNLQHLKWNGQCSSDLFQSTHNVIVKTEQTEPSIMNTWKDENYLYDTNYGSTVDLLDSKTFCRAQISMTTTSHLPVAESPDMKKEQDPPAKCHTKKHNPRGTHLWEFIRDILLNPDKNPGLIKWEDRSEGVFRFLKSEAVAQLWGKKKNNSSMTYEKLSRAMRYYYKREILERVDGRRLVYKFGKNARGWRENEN
# Procedure, shortened: as §1
# SPI1 = SPI1 (Homo sapiens, UniProt P17947 1-270); conditions: protein: recombinant; tags: N-terminal GST; dsDNA, one strand shown
# Procedure, shortened: as §1
# SPIB = SPIB (Homo sapiens, UniProt Q01892 1-262); conditions: protein: recombinant; tags: N-terminal GST; dsDNA, one strand shown
# Procedure, shortened: as §1
# ELK3 = biological target: T6, ELK3 (Homo sapiens, UniProt P41970 1-407); conditions: protein: recombinant; tags: N-terminal GST; dsDNA, one strand shown
# T6 sequence: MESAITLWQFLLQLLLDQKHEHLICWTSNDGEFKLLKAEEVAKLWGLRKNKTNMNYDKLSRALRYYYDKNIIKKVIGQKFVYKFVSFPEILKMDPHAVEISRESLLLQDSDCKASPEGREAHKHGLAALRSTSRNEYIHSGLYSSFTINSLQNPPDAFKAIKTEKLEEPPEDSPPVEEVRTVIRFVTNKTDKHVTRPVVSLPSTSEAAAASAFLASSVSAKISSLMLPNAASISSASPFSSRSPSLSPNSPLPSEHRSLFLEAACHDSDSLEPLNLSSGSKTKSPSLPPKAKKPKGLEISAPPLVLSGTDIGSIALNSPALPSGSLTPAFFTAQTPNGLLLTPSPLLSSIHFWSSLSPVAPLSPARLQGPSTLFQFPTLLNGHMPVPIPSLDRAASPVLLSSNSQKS
# Procedure, shortened: as §1
# FEV = biological target: T7, FEV (Homo sapiens, UniProt Q99581 1-238); conditions: protein: recombinant; tags: N-terminal GST; dsDNA, one strand shown
# T7 sequence: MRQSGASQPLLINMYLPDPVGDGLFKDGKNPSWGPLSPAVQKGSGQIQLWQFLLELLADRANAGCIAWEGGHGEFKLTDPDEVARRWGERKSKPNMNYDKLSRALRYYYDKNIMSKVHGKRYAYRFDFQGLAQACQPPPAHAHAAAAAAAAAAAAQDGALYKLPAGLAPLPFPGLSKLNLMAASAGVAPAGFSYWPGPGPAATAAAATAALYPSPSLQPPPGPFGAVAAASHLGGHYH
# Procedure, shortened: as §1
# ETV5 = ETV5 (Homo sapiens, UniProt P41161 1-510); conditions: protein: recombinant; tags: N-terminal GST; dsDNA, one strand shown
# Procedure, shortened: as §1
# HSF1 = HSF1 (Homo sapiens, UniProt Q00613 1-529); conditions: protein: recombinant; tags: N-terminal GST; chain copies: 3; dsDNA, one strand shown
# Procedure, shortened: as §1
# SPIC = biological target: T8, SPIC (Homo sapiens, UniProt Q8N5J4 1-248); conditions: protein: recombinant; tags: N-terminal GST; dsDNA, one strand shown
# T8 sequence: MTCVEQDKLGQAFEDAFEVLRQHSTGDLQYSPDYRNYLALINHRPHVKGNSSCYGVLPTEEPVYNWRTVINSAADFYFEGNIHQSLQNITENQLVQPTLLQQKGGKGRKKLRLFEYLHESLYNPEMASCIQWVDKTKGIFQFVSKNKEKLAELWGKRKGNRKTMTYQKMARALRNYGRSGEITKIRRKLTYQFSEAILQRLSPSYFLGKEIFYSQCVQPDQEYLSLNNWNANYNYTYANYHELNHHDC
# Procedure, shortened: as §1
# ELF4 = ELF4 (Homo sapiens, UniProt Q99607 1-663); conditions: protein: recombinant; tags: N-terminal GST; dsDNA, one strand shown
# Procedure, shortened: as §1
# ELK4 = biological target: T9, ELK4 (Homo sapiens, UniProt P28324-2 1-405); conditions: protein: recombinant; tags: N-terminal GST; dsDNA, one strand shown
# T9 sequence: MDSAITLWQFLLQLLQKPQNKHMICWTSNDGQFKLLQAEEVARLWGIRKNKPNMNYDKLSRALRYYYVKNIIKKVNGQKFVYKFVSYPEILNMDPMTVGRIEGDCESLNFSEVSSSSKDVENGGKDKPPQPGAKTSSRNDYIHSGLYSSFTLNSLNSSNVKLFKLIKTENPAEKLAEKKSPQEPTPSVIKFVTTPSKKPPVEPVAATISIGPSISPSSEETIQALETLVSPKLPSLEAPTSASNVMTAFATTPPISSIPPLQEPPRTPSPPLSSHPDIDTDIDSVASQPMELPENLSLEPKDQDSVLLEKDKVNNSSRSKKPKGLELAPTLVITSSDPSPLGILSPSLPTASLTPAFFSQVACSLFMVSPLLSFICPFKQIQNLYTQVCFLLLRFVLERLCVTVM
# Procedure, shortened: as §1
# ETV2 = biological target: T10, ETV2 (Homo sapiens, UniProt O00321 1-342); conditions: protein: recombinant; tags: N-terminal GST; dsDNA, one strand shown
# T10 sequence: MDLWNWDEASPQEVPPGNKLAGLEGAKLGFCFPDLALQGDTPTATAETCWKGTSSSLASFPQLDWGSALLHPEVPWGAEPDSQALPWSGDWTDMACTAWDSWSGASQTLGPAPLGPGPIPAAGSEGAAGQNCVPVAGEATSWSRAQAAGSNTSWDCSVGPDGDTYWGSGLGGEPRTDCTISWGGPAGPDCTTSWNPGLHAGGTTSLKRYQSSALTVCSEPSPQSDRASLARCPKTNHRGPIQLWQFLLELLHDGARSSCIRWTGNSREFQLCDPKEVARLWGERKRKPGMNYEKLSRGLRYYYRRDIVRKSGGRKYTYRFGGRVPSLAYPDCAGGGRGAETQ
# Procedure, shortened: as §1
# ELF3 = biological target: T11, ELF3 (Homo sapiens, UniProt P78545 1-371); conditions: protein: recombinant; tags: N-terminal GST; dsDNA, one strand shown
# T11 sequence: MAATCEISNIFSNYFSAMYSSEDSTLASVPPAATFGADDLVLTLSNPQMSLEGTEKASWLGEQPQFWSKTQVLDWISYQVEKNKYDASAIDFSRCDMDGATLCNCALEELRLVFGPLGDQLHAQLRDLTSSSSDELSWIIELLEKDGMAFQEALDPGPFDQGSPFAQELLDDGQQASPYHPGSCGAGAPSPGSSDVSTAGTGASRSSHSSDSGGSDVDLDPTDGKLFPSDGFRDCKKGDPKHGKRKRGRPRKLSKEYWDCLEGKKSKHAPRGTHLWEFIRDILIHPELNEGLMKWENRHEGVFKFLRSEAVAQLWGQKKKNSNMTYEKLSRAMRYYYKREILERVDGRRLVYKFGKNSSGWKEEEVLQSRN
# Procedure, shortened: as §1
# CRX = CRX (Homo sapiens, UniProt O43186 1-299); conditions: protein: recombinant; tags: N-terminal GST; dsDNA, one strand shown
# Procedure, shortened: as §1
# ETV1 = ETV1 (Homo sapiens, UniProt P50549 1-477); conditions: protein: recombinant; tags: N-terminal GST; dsDNA, one strand shown
# Procedure, shortened: as §1
# ELF1, sequence (P32519 whole entry): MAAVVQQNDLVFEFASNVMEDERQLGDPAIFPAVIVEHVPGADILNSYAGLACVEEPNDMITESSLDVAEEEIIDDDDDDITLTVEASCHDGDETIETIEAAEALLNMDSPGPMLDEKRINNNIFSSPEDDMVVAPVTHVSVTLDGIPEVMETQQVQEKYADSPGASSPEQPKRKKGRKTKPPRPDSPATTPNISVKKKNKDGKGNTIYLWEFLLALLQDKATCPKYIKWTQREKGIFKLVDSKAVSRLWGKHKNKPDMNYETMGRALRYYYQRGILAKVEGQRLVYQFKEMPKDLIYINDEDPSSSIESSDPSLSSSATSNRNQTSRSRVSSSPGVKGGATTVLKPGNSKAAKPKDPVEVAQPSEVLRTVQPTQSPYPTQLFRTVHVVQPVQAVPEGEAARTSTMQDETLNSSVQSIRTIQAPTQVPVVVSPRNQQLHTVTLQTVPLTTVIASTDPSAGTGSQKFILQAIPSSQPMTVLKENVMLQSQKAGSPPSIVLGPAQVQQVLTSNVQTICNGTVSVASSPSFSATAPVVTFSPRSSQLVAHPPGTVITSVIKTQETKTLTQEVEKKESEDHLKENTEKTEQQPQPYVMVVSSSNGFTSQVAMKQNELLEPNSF
# ETV1, sequence (P50549 whole entry): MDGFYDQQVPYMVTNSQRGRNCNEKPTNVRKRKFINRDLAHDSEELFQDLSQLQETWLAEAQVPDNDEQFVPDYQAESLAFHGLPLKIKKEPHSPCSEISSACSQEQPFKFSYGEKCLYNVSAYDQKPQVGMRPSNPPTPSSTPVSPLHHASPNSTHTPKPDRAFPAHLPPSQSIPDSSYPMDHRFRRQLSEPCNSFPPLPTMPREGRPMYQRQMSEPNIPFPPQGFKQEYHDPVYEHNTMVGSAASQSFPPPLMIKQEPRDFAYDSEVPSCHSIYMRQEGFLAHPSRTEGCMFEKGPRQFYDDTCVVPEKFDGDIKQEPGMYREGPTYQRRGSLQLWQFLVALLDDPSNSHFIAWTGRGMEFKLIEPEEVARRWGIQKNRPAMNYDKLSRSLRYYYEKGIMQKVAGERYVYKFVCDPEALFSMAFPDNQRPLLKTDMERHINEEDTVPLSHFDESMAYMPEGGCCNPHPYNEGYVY
# ELF4, sequence (Q99607 whole entry): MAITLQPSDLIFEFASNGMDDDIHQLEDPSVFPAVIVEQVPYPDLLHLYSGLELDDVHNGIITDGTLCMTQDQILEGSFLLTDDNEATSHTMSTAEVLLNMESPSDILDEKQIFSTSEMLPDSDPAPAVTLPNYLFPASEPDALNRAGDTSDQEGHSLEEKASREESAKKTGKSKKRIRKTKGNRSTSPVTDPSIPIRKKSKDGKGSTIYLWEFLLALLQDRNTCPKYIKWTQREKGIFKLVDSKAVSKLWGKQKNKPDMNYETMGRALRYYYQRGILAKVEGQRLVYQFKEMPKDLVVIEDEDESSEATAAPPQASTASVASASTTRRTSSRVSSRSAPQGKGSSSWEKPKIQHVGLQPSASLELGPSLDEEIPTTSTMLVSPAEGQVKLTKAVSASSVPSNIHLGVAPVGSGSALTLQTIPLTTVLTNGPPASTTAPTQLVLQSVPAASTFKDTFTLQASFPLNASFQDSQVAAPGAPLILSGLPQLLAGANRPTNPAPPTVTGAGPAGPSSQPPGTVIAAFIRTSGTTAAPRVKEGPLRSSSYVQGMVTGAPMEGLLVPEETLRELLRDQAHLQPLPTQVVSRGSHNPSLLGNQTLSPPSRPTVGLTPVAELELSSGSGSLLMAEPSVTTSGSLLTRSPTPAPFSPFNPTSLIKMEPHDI
# ETV5, sequence (P41161 whole entry): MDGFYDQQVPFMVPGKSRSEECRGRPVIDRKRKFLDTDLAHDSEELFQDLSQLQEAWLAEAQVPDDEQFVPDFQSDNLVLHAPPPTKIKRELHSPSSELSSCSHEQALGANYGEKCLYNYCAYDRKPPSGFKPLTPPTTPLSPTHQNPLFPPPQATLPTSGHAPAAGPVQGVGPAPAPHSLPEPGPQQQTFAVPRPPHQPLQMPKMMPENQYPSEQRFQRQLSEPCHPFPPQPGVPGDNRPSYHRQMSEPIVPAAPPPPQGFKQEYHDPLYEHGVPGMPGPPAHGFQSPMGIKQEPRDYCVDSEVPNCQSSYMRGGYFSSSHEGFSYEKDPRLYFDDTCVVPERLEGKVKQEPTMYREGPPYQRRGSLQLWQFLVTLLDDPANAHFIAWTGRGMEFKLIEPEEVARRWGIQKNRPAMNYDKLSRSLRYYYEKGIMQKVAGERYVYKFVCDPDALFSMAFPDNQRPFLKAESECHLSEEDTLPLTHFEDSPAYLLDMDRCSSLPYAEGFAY
# CRX, sequence (O43186 whole entry): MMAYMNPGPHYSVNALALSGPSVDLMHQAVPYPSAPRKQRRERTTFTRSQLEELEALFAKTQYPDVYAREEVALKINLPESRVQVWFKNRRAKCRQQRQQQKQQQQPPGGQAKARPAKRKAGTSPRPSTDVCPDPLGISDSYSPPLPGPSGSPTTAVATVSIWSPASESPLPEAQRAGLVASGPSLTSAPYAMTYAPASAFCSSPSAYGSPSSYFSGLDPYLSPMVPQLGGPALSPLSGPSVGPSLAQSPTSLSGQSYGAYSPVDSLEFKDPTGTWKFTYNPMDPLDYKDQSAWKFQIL
# HSF1, sequence (Q00613 whole entry): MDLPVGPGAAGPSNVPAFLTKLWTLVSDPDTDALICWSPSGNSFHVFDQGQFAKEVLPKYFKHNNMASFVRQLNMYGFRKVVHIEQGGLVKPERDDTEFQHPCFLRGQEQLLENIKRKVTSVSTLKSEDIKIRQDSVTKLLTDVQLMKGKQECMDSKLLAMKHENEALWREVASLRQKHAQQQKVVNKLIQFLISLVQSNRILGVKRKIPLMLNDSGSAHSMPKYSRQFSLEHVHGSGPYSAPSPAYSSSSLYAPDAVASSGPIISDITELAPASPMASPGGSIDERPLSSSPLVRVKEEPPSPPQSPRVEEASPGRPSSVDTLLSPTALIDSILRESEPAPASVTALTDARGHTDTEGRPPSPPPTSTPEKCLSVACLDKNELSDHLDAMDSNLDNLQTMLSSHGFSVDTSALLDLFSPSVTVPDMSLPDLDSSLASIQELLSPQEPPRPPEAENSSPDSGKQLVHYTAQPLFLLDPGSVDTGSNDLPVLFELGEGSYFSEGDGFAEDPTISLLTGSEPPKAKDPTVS
# SPIB, sequence (Q01892 whole entry): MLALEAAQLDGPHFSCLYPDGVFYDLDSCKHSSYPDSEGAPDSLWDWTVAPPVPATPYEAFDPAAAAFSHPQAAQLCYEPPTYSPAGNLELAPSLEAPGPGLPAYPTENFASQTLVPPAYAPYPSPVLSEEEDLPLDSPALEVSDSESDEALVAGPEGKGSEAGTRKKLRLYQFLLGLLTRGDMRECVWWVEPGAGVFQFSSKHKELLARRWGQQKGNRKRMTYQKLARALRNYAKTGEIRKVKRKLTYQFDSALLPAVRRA
sequence,measurement,setting,value
TTAAGG,binding signal,FLI1,"1.14 fold enrichment (6-mer frequency, TF over GST control)"
same,binding signal,ELK1,"1.14 fold enrichment (6-mer frequency, TF over GST control)"
same,binding signal,GABPA,"1.2 fold enrichment (6-mer frequency, TF over GST control)"
same,binding signal,ERG,"1.18 fold enrichment (6-mer frequency, TF over GST control)"
same,binding signal,ELF1,"1.13 fold enrichment (6-mer frequency, TF over GST control)"
same,binding signal,EHF,"1.13 fold enrichment (6-mer frequency, TF over GST control)"
same,binding signal,SPI1,"1.26 fold enrichment (6-mer frequency, TF over GST control)"
same,binding signal,SPIB,"1.15 fold enrichment (6-mer frequency, TF over GST control)"
same,binding signal,ELK3,"1.06 fold enrichment (6-mer frequency, TF over GST control)"
same,binding signal,FEV,"1.16 fold enrichment (6-mer frequency, TF over GST control)"
same,binding signal,ETV5,"1.11 fold enrichment (6-mer frequency, TF over GST control)"
same,binding signal,HSF1,"1.67 fold enrichment (6-mer frequency, TF over GST control)"
same,binding signal,SPIC,"1.23 fold enrichment (6-mer frequency, TF over GST control)"
same,binding signal,ELF4,"1.14 fold enrichment (6-mer frequency, TF over GST control)"
same,binding signal,ELK4,"1.25 fold enrichment (6-mer frequency, TF over GST control)"
same,binding signal,ETV2,"1.23 fold enrichment (6-mer frequency, TF over GST control)"
same,binding signal,ELF3,"1.2 fold enrichment (6-mer frequency, TF over GST control)"
same,binding signal,CRX,"2.78 fold enrichment (6-mer frequency, TF over GST control)"
same,binding signal,ETV1,"1.15 fold enrichment (6-mer frequency, TF over GST control)"

# Source: PMC7862700, “An all-to-all approach to the identification of sequence-specific readers for epigenetic DNA modifications on cytosine”
